23 compounds from PubChem BioAssay (Tox21) can be followed below.

Active and inactive are the calls of the source. Unless noted, the call rests on the fitted dose curve; in most records, active means well fitted curve in the direction sought with a large enough effect in the repeat runs; inconclusive means weak or mixed curves; inactive means no such curve, though single readings can be large; an effect the other way counts as inactive or inconclusive.

Assay [1] in a line: qHTS assay to identify small molecule antagonists of the thyroid receptor (TR) signaling pathway - cell viability counter screen (AID 743064). Further: nearly all actives have a fitted effect of over 50% in size. Further: potency means the concentration at half of the fitted maximal effect. The essentials: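 Fluorescence from CellTiter-Fluor, added after 23.5 h exposure at 37 °C, reported viability of GH3.TRE-Luc cells co-treated with compound and 1 nM T3. Measured in the same wells as the luciferase TR readout.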
For orientation: In qHTS, concentration-response curves come from the screen itself.

A short description of assay [2]: qHTS assay to identify small molecule antagonists of the thyroid receptor (TR) signaling pathway (AID 743065). Further: nearly all actives have a fitted effect of over 55% in size. Further: potency means the concentration at half of the fitted maximal effect. The essentials:
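GH3.TRE-Luc rat pituitary cells carrying two TR response elements driving luciferase were plated for 4 h, given compound plus 1 nM T3 (final), and incubated 23.5 h at 37 C. ONE-Glo luminescence measured reporter inhibition; CellTiter-Fluor fluorescence tracked cytotoxicity.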

In assay [3] the test system is thyroid hormone receptor (rat, GH3 cells). As to the kind of experiment: qHTS assay to identify small molecule agonists of the thyroid receptor (TR) signaling pathway (AID 743066; calls by dose curve).
A short description of assay [4]: qHTS assay to identify small molecule antagonists of the estrogen receptor alpha (ER-alpha) signaling pathway - cell viability counter screen (AID 743074; calls by dose curve;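 further: HEK293 cells carrying ER-alpha-UAS-bla reporter stimulated with 17beta-estradiol; nearly all actives have a fitted effect of over 45% in size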; further: potency means the concentration at half of the fitted maximal effect).
The target in assay [5] is Estrogen receptor (Homo sapiens) (UniProt P03372). As to the kind of experiment: qHTS assay to identify small molecule agonists of the estrogen receptor alpha (ER-alpha) signaling pathway (AID 743075; calls by dose curve;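 further: HEK293 GripTite cells with ER-alpha and UAS-driven beta-lactamase reporter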; further: potency means the concentration at half of the fitted maximal effect).
Sequence of Estrogen receptor (Homo sapiens) (P03372 whole entry, looked up): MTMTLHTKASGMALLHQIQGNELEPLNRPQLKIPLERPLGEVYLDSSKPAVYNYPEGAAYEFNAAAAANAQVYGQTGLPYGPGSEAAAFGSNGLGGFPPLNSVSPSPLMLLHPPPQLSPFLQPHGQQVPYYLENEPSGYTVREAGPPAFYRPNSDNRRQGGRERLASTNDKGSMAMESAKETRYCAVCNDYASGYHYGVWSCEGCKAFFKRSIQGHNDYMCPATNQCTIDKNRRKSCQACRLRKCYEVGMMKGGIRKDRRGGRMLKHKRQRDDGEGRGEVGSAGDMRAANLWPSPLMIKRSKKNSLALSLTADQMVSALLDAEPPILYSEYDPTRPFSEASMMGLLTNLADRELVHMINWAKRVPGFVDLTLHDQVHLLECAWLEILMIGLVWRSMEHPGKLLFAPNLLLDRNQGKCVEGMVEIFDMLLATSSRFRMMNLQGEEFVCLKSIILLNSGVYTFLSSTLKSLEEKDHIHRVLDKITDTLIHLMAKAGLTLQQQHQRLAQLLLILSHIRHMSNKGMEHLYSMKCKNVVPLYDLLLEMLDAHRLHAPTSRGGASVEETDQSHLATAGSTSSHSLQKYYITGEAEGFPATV
The target is the same in assay [6]. As to the kind of experiment: qHTS assay to identify small molecule agonists of the estrogen receptor alpha (ER-alpha) signaling pathway using the BG1 cell line (AID 743079). Further: nearly all actives have a fitted effect of over 20% in size. Further: potency means the concentration at half of the fitted maximal effect. Conditions: BG1Luc4E2 cells, ERE-luciferase agonist, 22 h; activation: at 70.3 µM (top of the series).
Assay [7] can be described thus: qHTS assay to identify small molecule antagonists of the estrogen receptor alpha (ER-alpha) signaling pathway using the BG1 cell line (AID 743080; calls by dose curve;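 further: BG1 cells stimulated with 17beta-estradiol alongside compound; nearly all actives have a fitted effect of over 25% in size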). The essentials: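 Luciferase inhibition measured with ONE-Glo after 30 min at RT in BG1Luc4E2 cells given test compounds and 17beta-estradiol for 21.5 h at 37 C; CellTiter-Fluor viability read in the same wells beforehand.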

A short description of assay [8]: qHTS assay to identify small molecule antagonists of the estrogen receptor alpha (ER-alpha) signaling pathway using the BG1 cell line - cell viability counter screen (AID 743081).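 Further: compound given together with 17beta-estradiol as the ER stimulus; nearly all actives have a fitted effect of over 45% in size.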
The target of assay [9] is Aromatase (Homo sapiens) (UniProt P11511). As to the kind of experiment: qHTS assay to identify aromatase inhibitors (AID 743083). Further: nearly all actives have a fitted effect of over 55% in size. Further: potency means the concentration at half of the fitted maximal effect.
Sequence of Aromatase (Homo sapiens) (P11511 whole entry, looked up): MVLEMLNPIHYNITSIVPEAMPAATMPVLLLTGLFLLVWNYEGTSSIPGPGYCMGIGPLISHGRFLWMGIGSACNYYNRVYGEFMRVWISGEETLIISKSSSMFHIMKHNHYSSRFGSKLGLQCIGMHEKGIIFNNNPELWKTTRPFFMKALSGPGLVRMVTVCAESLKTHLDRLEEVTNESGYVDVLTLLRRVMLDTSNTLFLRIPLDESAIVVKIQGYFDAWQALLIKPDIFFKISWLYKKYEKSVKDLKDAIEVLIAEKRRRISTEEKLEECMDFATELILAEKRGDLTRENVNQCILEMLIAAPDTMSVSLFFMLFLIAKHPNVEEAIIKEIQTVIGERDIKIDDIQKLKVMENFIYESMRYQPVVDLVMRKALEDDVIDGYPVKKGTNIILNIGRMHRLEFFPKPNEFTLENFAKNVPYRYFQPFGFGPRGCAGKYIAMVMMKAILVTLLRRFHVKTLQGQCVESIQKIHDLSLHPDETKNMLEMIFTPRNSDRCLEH

On to `O=c1oc2cc(O)ccc2s1`, for which the Potency entry in assay [1], in assay [2], in [3], in [4], in assay [5] and in assay [6] was “inactive” each time. The Potency entry in [7], in assay [8] and in assay [9] was “inactive” throughout.
For the compound `Cc1c(N)nc(C(CC(N)=O)NCC(N)C(N)=O)nc1C(=O)NC(C(=O)NC(C)C(O)C(C)C(=O)NC(C(=O)NCCc1nc(-c2nc(C(=O)NCCCN[C@@H](C)c3ccccc3)cs2)cs1)C(C)O)C(O[C@@H]1O[C@@H](CO)[C@@H](O)[C@H](O)[C@@H]1O[C@H]1O[C@H](CO)[C@@H](O)[C@H](OC(N)=O)[C@@H]1O)c1cnc[nH]1` (stereo partly drawn), the Potency in assay [1] is 1.68 µM (active); in assay [2], 3.76 µM (active). For the same compound, the Potency entry in [3], in assay [4] and in assay [8] was “inactive” throughout.
For the compound `CC(C)(C)CC(=O)OCC(=O)[C@@]12OC(C)(C)O[C@@H]1C[C@H]1[C@@H]3CCC4=CC(=O)C=C[C@]4(C)[C@@]3(F)[C@@H](O)C[C@@]12C`, the Potency result in assay [1], in assay [2], in [3], in assay [4], in assay [6] and in assay [9] was “inactive” each time.
In the case of `CCCCC[C@H](O)/C=C/[C@@H]1[C@H]2C/C(=C/CCCC(=O)O)O[C@H]2C[C@H]1O`, the Potency result in [1], in [2], in [3], in assay [4], in [6] and in assay [9] was “inactive” throughout.
As to `CC(=O)Oc1c(C)cc(OCC(O)CNC(C)C)c(C)c1C` (stereo not drawn), the Potency result in assay [1], in assay [2], in assay [3], in [4], in [7] and in assay [8] was “inactive” in each case. The Potency entry in [9] was “inactive”. For the same compound, the Potency in [5] was 10.7 µM [inconclusive] (active); in [6] it was 3.76 µM (active).
Consider `Cc1cc(Nc2ccccc2C(=O)O)ccc1Cl`, for which the Potency result in assay [1], in [3], in assay [4], in assay [5], in assay [7] and in [9] was “inactive” throughout. Moreover, in assay [2], the Potency was 26.6 µM (active).
For `CS(=O)(=O)Nc1cc2occ(NC=O)c(=O)c2cc1Oc1ccccc1`, the Potency entry in [1], in assay [2], in [3], in [4], in assay [8] and in assay [9] was “inactive” in each case.
Regarding `CC(/C=C/C=C(\C)C(=O)O[C@@H]1O[C@H](CO[C@@H]2O[C@H](CO)[C@@H](O)[C@H](O)[C@H]2O)[C@@H](O)[C@H](O)[C@H]1O)=C\C=C\C=C(C)\C=C\C=C(/C)C(=O)O[C@@H]1O[C@H](CO[C@@H]2O[C@H](CO)[C@@H](O)[C@H](O)[C@H]2O)[C@@H](O)[C@H](O)[C@H]1O`, the Potency result in [1], in [2], in assay [3], in [4] and in assay [8] was “inactive” throughout.
For the compound `O=C1N=C2SCCN2C(=O)C1Cc1ccc(Cl)cc1` (stereo not drawn), the Potency entry in [1], in assay [2], in assay [3], in assay [4] and in assay [8] was “inactive” each time.
On to `Nc1nc(=O)n([C@@H]2CS[C@H](CO)O2)cc1F`, for which the Potency entry in [1], in assay [2], in [3], in assay [4] and in assay [8] was “inactive” throughout.
Take `CCc1ccc(S(=O)(=O)O)cc1`: the Potency entry in [1], in [2], in assay [3], in assay [4], in assay [7] and in [8] was “inactive” each time. Further, the Potency entry in assay [9] is “inactive”. Besides, the Potency was 4.77 µM [inconclusive] (active) in [5] and 0.298 µM (active) in [6].
As to `CC(C)(C)C1(O)CCN2CC3c4ccccc4CCc4cccc(c43)C2C1` (stereo not drawn), the values for the Potency in assay [1], in assay [2] and in assay [9] were 26.6 µM (active), 23.7 µM (active) and 29.8 µM (active), respectively. For the same compound, the Potency result in assay [3], in [4], in assay [5] and in assay [8] was “inactive” throughout.
Regarding `CCCC(=O)O[C@]1(C(=O)COC(=O)CC)[C@@H](C)C[C@H]2[C@@H]3CCC4=CC(=O)C=C[C@]4(C)[C@@]3(F)[C@@H](O)C[C@@]21C`, the Potency result in [1], in [2], in assay [3], in [4], in [5] and in assay [6] was “inactive” throughout. In [9], the Potency result was “inactive”.
As to `CCCN(CC)C(CC)C(=O)Nc1c(C)cccc1C` (stereo not drawn), the Potency entry in assay [1], in assay [2], in assay [3], in assay [4], in [5] and in assay [6] was “inactive” each time. Besides, the Potency result in [7] and in assay [9] was “inactive” in each case.
Turning to `CC(=O)Nc1ccc(NC(=S)NC(=O)c2ccc(C(C)(C)C)cc2)cc1`, the Potency is 8.41 µM (active) in assay [1] and 2.66 µM (active) in assay [2]. In addition, the Potency result in assay [3], in assay [4], in assay [8] and in [9] was “inactive” throughout.
In the case of `C[C@H]1C[C@@H]2[C@H]([C@@H](O)C[C@@]3(C)[C@H]2CC[C@]3(O)C(=O)COC(=O)CCC(=O)O)[C@@]2(C)C=CC(=O)C=C12`, the Potency result in assay [1], in assay [2], in assay [3], in assay [8] and in assay [9] was “inactive” in each case. Besides, the Potency in assay [4] is 10.7 µM (active).
In the case of `CCCCCCCCCCCCCCCCCC(=O)OC[C@@H](O)[C@H]1OC[C@H](O)[C@H]1O`, the Potency entry in assay [1], in assay [2], in assay [3], in assay [4], in [8] and in assay [9] was “inactive” each time.
With `CC(C)C[C@H](NC(=O)[C@@H](Cc1c[nH]c2ccccc12)NC(=O)[C@H](Cc1ccc(O)cc1)NC(=O)[C@H](CO)NC(=O)[C@H](Cc1c[nH]c2ccccc12)NC(=O)[C@H](Cc1cnc[nH]1)NC(=O)[C@@H]1CCC(=O)N1)C(=O)N[C@@H](CCCN=C(N)N)C(=O)N1CCC[C@@H]1C(=O)NCC(N)=O`, the Potency result in [1], in assay [2], in assay [3], in assay [4], in assay [8] and in assay [9] was “inactive” in each case.
As to `CC(C)(S)[C@@H](N)C(=O)O`, the Potency entry in assay [1], in assay [2], in assay [3], in assay [4], in assay [8] and in [9] was “inactive” throughout.
As to `COc1ccc(CNCC(O)COc2ccc3[nH]c(=O)ccc3c2)cc1OC` (stereo not drawn), the Potency result in [1], in [2], in assay [3], in [4], in assay [8] and in assay [9] was “inactive” throughout.
For `O=C(O)c1nc(=O)[nH]c(=O)[nH]1`, the Potency result in assay [1], in assay [2], in assay [3], in assay [4], in assay [8] and in assay [9] was “inactive” in each case.
Consider `O=C(/C=C/c1cccc(F)c1)NC1CC1`, for which the Potency entry in assay [1], in assay [2], in assay [3], in assay [4], in [8] and in [9] was “inactive” in each case.
Take `C[C@@H](O)[C@H]1C(=O)N2C(C(=O)[O-])=C(SC3Cn4cnc[n+]4C3)[C@H](C)[C@H]12` (stereo partly drawn): the Potency result in [1], in assay [2], in assay [3], in assay [4], in assay [8] and in [9] was “inactive” each time.
